This passage reports growth inhibition results from PubChem BioAssay (NCI).

This is part of a sample that, as a whole, favours compounds with a hit. Of some 79,000 tested, about 15% had one in any assay. Values without a mark were called inactive. The source made the active and inactive calls. No stated cut-off is given here; in the data, active means growth inhibition above about 70%; inactive means the rest.

A short description of assay [1]: NCI Yeast Anticancer Drug Screen. Data for the rad50 strain (AID 155).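 Further: 0% = growth of vehicle-only cultures of the same strain.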 As to conditions: S. cerevisiae rad50 strain growth inhibition; at 50.0 µM; active compounds read high. An outline of the steps:
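Yeast carrying a defined DNA repair defect were exposed to test compounds, and growth was compared with vehicle-treated controls to give percent inhibition.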

The nature of assay [2]: NCI Yeast Anticancer Drug Screen. Data for the mec2-1 strain (AID 157). As to conditions: S. cerevisiae mec2-1 strain, at 50.0 µM, active compounds read high. The method, boiled down:
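Readout is yeast growth inhibition, normalised to vehicle-treated controls, in the mec2-1 strain exposed to compound.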

Assay [3] in a line: NCI Yeast Anticancer Drug Screen. Data for the sgs1 mgt1 strain (AID 161).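 Further: 0% = growth of cultures given vehicle only.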 To be noted: S. cerevisiae sgs1 mgt1 strain, at 50.0 µM, active compounds read high. The method, boiled down:
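Growth of a repair-deficient yeast mutant was monitored after compound treatment and expressed as inhibition relative to vehicle-treated cultures.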

Assay [4] can be described thus: NCI Yeast Anticancer Drug Screen. Data for the cln2 rad14 strain (AID 165).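 Further: 0% = growth equal to vehicle treated cultures.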 As to conditions: S. cerevisiae cln2 rad14 strain, at 50.0 µM, active compounds read high. The method, boiled down: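 Relative to vehicle controls, growth inhibition of compound-treated cln2 rad14 yeast was recorded.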
The nature of assay [5]: NCI Yeast Anticancer Drug Screen. Data for the bub3 strain (AID 167). As to conditions: S. cerevisiae bub3 mutant strain, at 50.0 µM, active compounds read high. An outline of the steps: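 Compounds were applied to a genetically altered yeast strain carrying a cell-cycle control defect. Growth inhibition was scored against vehicle-treated controls.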
A short description of assay [6]: NCI Yeast Anticancer Drug Screen. Data for the mlh1 rad18 strain (AID 175). As to conditions: S. cerevisiae mlh1 rad18 strain growth inhibition; at 50.0 µM; active compounds read high. An outline of the steps:
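Test agents were incubated with a yeast strain of defined genotype (DNA damage repair defect). Inhibition of growth was derived by comparison with vehicle-exposed cultures.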

For the compound `COc1cccc(N=NN2CCCC2)c1`, the growth inhibition was 16.2% in assay [1]; 14.2% in assay [2]; 17.8% in assay [3]; 20.1% in assay [4]; 7.15% in assay [5]; 23.4% in assay [6].
Regarding `O=[S@@]1Nc2cc(Cl)c(Cl)cc2S1`, the growth inhibition in assay [1] is 9.6%; in assay [2], -2%; in assay [3], -6.6%; in assay [4], 3.45%; in assay [5], -0.05%; in assay [6], 14.1%.
As for `Cc1cc(Cl)ccc1N=Cc1ccc(C=Nc2ccc(Cl)cc2C)cc1`, the growth inhibition in assay [1] was 14.2%; in assay [2], 3.6%; in assay [3], -5.05%; in assay [4], -1.55%; in assay [5], 10.8%; in assay [6] it was -0.5%.
With `COc1ccc(NC(=O)Oc2ccccc2C(N)=O)c(Cl)c1`, the growth inhibition in assay [1] is -2.05%; in assay [2], 10.8%; in assay [3], 3.65%; in assay [4] it was 4.6%; in assay [5] it was 18.4%; in assay [6], 9.75%.
`COc1cccc(C(OC(=O)c2ccccc2)c2nncc3ccccc23)c1OC` (centres undefined): the growth inhibition is 32.4% in assay [1]; 11.8% in assay [2]; 9.6% in assay [3]; 5.9% in assay [4]; 9.85% in assay [5]; 5.8% in assay [6].
As to `CN(C)CC1CCC2=C(C1=O)C(c1ccccc1)C1=C(CCC(CN(C)C)C1=O)O2` (centres undefined), the growth inhibition is 1.55% in assay [1]; 2.1% in assay [2]; -1.7% in assay [3]; 13.4% in assay [4]; 4.3% in assay [5]; 3.7% in assay [6].
For `CCOC(=O)Cn1c(=O)c2nc(SC)sc2n(CC)c1=S`, the growth inhibition was -21.8% in assay [1]; 21.1% in assay [2]; -1.15% in assay [3]; -6.55% in assay [4]; 9.45% in assay [5]; 4% in assay [6].
For `OC12c3ccccc3C1CCCCCCCCCC21OCCO1` (centres undefined), the growth inhibition in assay [1] was -21.5%; in assay [2] it was -2.45%; in assay [3], -40.6%; in assay [4], 5.05%; in assay [5], -19.1%; in assay [6] it was -27.8%.
Regarding `CN1C(=O)c2ccccc2NC(=O)C12O[C@@H]2c1cccc(O)c1` (some centres undefined), the growth inhibition in assay [1] was 9%; in assay [2], -0.55%; in assay [3], 11.2%; in assay [4] it was 8.9%; in assay [5] it was 6.9%; in assay [6], 8.05%.
Regarding `CCCC(=O)N(C)c1ccccc1`, the growth inhibition in assay [1] was 7.5%; in assay [2] it was -11.1%; in assay [3], -1.85%; in assay [4] it was -29.4%; in assay [5] it was 6.35%; in assay [6] it was -8.35%.
Take `CN(C)/N=C1/CCCCC1C(O)(c1ccccc1)c1ccccc1` (centres undefined): the growth inhibition in assay [1] is -20.7%; in assay [2], -19.8%; in assay [3], -15.4%; in assay [4] it was -73.3%; in assay [5] it was -58.8%; in assay [6], -10.7%.
As for `CCOc1nc2ccc(N)cc2s1`, the growth inhibition is 19.6% in assay [1]; -9.55% in assay [2]; 3.25% in assay [3]; -31.9% in assay [4]; 11.4% in assay [5]; -12.3% in assay [6].
As for `CCOC(=O)c1ccncc1`, the growth inhibition is 23.6% in assay [1]; -0.95% in assay [2]; 21.7% in assay [3]; -4.4% in assay [4]; -1.5% in assay [5]; 6.4% in assay [6].
On to `O=C(O)/N=N\C(=O)O`, for which the growth inhibition is -36.9% in assay [1]; -23.9% in assay [2]; -19.4% in assay [3]; -5.05% in assay [4]; -26.4% in assay [5]; -27.2% in assay [6].
On to `COc1ccc(N=C2SC(=N/N=c3\sc4ccccc4n3C)SC2=Nc2ccc(OC)cc2)cc1`, for which the growth inhibition was 4.15% in assay [1]; -32.9% in assay [2]; -2.9% in assay [3]; -41.1% in assay [4]; 28.9% in assay [5]; -12.7% in assay [6].
Turning to `ClC1CC2CCC1C2` (centres undefined), the growth inhibition is 26.9% in assay [1]; -20.8% in assay [2]; 8.45% in assay [3]; 7.75% in assay [4]; -8.3% in assay [5]; 9.1% in assay [6].
Regarding `COC(=O)c1ccccc1N(C)C(=O)c1cc(OC)c(OC)c(OC)c1`, the growth inhibition in assay [1] is -27.4%; in assay [2] it was -37%; in assay [3], -5.75%; in assay [4], -11.1%; in assay [5], -19.4%; in assay [6], -8.85%.
Consider `NCC(O)c1cc(I)c(Oc2ccc(O)cc2)c(I)c1` (centres undefined), for which the growth inhibition is 7.65% in assay [1]; -19.8% in assay [2]; -22.6% in assay [3]; 12.3% in assay [4]; -1.35% in assay [5]; -11.5% in assay [6].
As to `O=[N+]([O-])C1CCC(N=Nc2c(O)ccc3ccccc23)CC1` (centres undefined), the growth inhibition in assay [1] is -9.95%; in assay [2], 3.6%; in assay [3] it was 4.65%; in assay [4] it was -27%; in assay [5], -50.6%; in assay [6], -0.6%.
For the compound `C/C(CC(=O)NC1=CC=C(NC(=O)C/C(C)=N\Nc2ccccc2)CC1)=N/Nc1ccccc1`, the growth inhibition in assay [1] is 8.65%; in assay [2], 12%; in assay [3], -18.8%; in assay [4] it was -9.35%; in assay [5], -0.1%; in assay [6] it was 13.7%.
As to `O=C(OCCN=c1c2ccccc2ccc2ccccc12)c1cc([N+](=O)[O-])cc([N+](=O)[O-])c1`, the growth inhibition in assay [1] is 13.1%; in assay [2], 4.75%; in assay [3], 34.3%; in assay [4], 21%; in assay [5], 13.6%; in assay [6] it was 39.8%.
Turning to `Nc1n[n+]([O-])c2cc([N+](=O)[O-])ccc2[n+]1[O-]`, the growth inhibition is 85.1% (active) in assay [1]; 87.9% (active) in assay [2]; 84.7% (active) in assay [3]; 79.7% (active) in assay [4]; 75.9% (active) in assay [5]; 68% in assay [6].
For `Clc1nc(Cl)c2ncn(C3CCCCO3)c2n1` (centres undefined), the growth inhibition in assay [1] is 26.4%; in assay [2] it was 26.1%; in assay [3], 5.05%; in assay [4] it was 4.6%; in assay [5], 38.2%; in assay [6], 14.3%.
`CCCC(=O)Nc1cccc(C(F)(F)F)c1`: the growth inhibition in assay [1] was 7.65%; in assay [2], 19.6%; in assay [3], -11.4%; in assay [4] it was 22.5%; in assay [5], 26.9%; in assay [6] it was 28.6%.
With `CCN(CC)c1ccc2c(c1)Cc1ccccc1-2`, the growth inhibition is 25.8% in assay [1]; 1.15% in assay [2]; 9.2% in assay [3]; 4.4% in assay [4]; -18.9% in assay [5]; -5.65% in assay [6].
Turning to `COC(=O)/C=C1/Nc2c(N)nc(N)nc2NC1=O`, the growth inhibition is 15.1% in assay [1]; 8.2% in assay [2]; 5.95% in assay [3]; -2.1% in assay [4]; -0.9% in assay [5]; 3.15% in assay [6].
Consider `Brc1cc2c(cc1CC1CCCCO1)OCO2` (centres undefined), for which the growth inhibition in assay [1] was -6.5%; in assay [2], -17.1%; in assay [3], 1.4%; in assay [4], -61.9%; in assay [5] it was -4.9%; in assay [6], 0.85%.
`O=C1NNC2(C(=O)N1)c1ccccc1-c1ccccc12`: the growth inhibition is 8.5% in assay [1]; -19.5% in assay [2]; 28.1% in assay [3]; 24.9% in assay [4]; 1.65% in assay [5]; 15.2% in assay [6].
Regarding `COc1cc(CNC(=O)NCCCl)cc(OC)c1OC`, the growth inhibition in assay [1] is -5.55%; in assay [2], 1.2%; in assay [3], -3.2%; in assay [4], -3.45%; in assay [5], -1%; in assay [6], 2.7%.
With `CC(C)(C)OC(=O)NCCc1ccc(N)cc1`, the growth inhibition in assay [1] is -18.1%; in assay [2], -5.55%; in assay [3], 22.9%; in assay [4] it was -0.7%; in assay [5], 8.05%; in assay [6] it was -10.2%.
With `COc1ccc(NC(=S)c2ccoc2C)cc1CC(=O)OC(C)C`, the growth inhibition in assay [1] is 17.4%; in assay [2], 18.4%; in assay [3] it was 48.5%; in assay [4], 13.2%; in assay [5] it was 37.9%; in assay [6], -18.7%.
With `COC1=C(c2ccccc2)P(=O)(Cc2ccccc2)C2CCCC12` (centres undefined), the growth inhibition in assay [1] was 4.95%; in assay [2], 21.4%; in assay [3] it was 35.9%; in assay [4] it was 7.6%; in assay [5], 21.4%; in assay [6] it was -17.3%.
`NC(=O)Cc1ccccn1`: the growth inhibition in assay [1] is 5.05%; in assay [2] it was -2.6%; in assay [3], 2.95%; in assay [4], -8.15%; in assay [5], 5.25%; in assay [6] it was 1.4%.
For the compound `COc1ccc(C(CC(=O)c2ccccc2)C(=O)c2ccc3c(c2)OCO3)cc1` (centres undefined), the growth inhibition in assay [1] is -40%; in assay [2], -50.5%; in assay [3], -38.8%; in assay [4], -12.7%; in assay [5] it was -0.3%; in assay [6], -31.6%.
In the case of `CN1CC(CN2CCCCCC2)C(O)C(c2ccccc2)C1` (centres undefined), the growth inhibition in assay [1] was 1.7%; in assay [2], -7.1%; in assay [3] it was 18%; in assay [4], 7.85%; in assay [5], -1.5%; in assay [6], 27.6%.
Consider `CCCCCCCCCCCCCCCCCCNC(=O)N(C)Cc1ccccc1`, for which the growth inhibition was 17.5% in assay [1]; 1.65% in assay [2]; -0.65% in assay [3]; -4.75% in assay [4]; -1% in assay [5]; -8.05% in assay [6].
Regarding `CCOP(=O)(OCC)C(NC(=O)C(C(F)(F)F)C(F)(F)F)c1ccccc1` (centres undefined), the growth inhibition in assay [1] is 7.85%; in assay [2], 16.2%; in assay [3], 0.05%; in assay [4], 24.4%; in assay [5], 34.1%; in assay [6] it was -14.1%.
On to `CCOC(=O)n1oc2ccc(Br)cc2c1=O`, for which the growth inhibition is 53.3% in assay [1]; 58% in assay [2]; 76.2% (active) in assay [3]; 45% in assay [4]; 61.6% in assay [5]; 64.5% in assay [6].
With `O=C(NC(=O)c1cn(CCN(CCO)C(=O)NCCCCCCNC(=O)N(CCO)CCn2cc(C(=O)NC(=O)OCc3ccccc3)c(=O)[nH]c2=O)c(=O)[nH]c1=O)OCc1ccccc1`, the growth inhibition in assay [1] was -2.5%; in assay [2], 7.05%; in assay [3], -18.9%; in assay [4], -23.9%; in assay [5], 0.9%; in assay [6], -17.9%.
